Source: paper PMC7862700, “An all-to-all approach to the identification of sequence-specific readers for epigenetic DNA modifications on cytosine”

Tests used:
Assay in all cases: DAPPL (digital affinity profiling via proximity ligation, sequencing); 10 mM Tris-HCl pH 7.5, 50 mM NaCl, 1 mM DTT, 4% glycerol, room temperature, 30 min; GST-TFs on glutathione beads, 16-mer random dsDNA library, 0.1% formaldehyde crosslink after washing; high values mean tight binding
FLI1 = target: T1, FLI1 (Homo sapiens, UniProt Q01543 1-452); details: protein: recombinant; tags: N-terminal GST; dsDNA, one strand shown
T1 sequence: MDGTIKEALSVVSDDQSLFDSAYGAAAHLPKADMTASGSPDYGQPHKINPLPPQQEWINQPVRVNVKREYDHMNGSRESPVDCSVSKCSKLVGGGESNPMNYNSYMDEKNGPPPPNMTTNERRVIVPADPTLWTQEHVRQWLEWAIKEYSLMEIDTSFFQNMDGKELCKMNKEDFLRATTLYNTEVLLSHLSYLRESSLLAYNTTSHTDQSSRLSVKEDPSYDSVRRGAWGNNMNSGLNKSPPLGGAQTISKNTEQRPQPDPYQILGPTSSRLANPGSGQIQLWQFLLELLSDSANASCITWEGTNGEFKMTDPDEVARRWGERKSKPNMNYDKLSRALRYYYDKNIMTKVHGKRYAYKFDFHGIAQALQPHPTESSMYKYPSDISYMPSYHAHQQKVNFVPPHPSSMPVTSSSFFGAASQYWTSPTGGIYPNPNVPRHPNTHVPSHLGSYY
In short: (§1)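 Human transcription factors carrying a GST fusion were produced in yeast, bound to glutathione beads, tagged with DNA barcodes and pooled together with a tag-only sample. Each pool was held with 200 nmole of a random double-stranded 16-mer DNA library in Tris/NaCl/DTT/glycerol buffer for 30 min at room temperature, then washed, crosslinked in 0.1% formaldehyde, proximity-ligated with BsaI/T4 ligase (1 h, 37 °C), PCR-amplified and sequenced on an Illumina NextSeq500. Binding signal is the read frequency of each hexamer for a given factor divided by its frequency in the tag-only sample.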

ELK1 = target: T2, ELK1 (Homo sapiens, UniProt P19419 1-428); details: protein: recombinant; tags: N-terminal GST; dsDNA, one strand shown
T2 sequence: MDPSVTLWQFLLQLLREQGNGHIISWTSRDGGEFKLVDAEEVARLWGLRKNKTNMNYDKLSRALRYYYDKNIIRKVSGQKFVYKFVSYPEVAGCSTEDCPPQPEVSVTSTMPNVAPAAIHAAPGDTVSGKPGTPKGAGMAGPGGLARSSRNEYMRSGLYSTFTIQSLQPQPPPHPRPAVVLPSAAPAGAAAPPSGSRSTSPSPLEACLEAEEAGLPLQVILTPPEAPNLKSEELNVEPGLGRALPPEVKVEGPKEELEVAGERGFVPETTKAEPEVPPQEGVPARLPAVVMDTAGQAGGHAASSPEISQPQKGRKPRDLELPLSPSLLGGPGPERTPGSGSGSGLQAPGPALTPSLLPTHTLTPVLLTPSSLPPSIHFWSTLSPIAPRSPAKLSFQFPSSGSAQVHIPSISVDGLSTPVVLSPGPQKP
In short: as §1

GABPA = target: T3, GABPA (Homo sapiens, UniProt Q06546 1-454); details: protein: recombinant; tags: N-terminal GST; dsDNA, one strand shown
T3 sequence: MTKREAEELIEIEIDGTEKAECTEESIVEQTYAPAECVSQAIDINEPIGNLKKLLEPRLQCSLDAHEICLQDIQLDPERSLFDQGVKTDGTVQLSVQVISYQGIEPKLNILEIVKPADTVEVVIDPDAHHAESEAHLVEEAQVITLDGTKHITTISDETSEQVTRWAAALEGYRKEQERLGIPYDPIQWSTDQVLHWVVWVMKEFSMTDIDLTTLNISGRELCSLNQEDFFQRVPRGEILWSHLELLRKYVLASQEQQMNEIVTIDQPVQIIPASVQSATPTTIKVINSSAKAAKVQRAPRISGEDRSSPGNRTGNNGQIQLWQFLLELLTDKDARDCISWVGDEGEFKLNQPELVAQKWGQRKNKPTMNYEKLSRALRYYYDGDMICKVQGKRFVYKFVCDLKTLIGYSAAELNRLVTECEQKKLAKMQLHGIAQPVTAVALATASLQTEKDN
In short: as §1

ERG = target: T4, ERG (Homo sapiens, UniProt P11308 1-479); details: protein: recombinant; tags: N-terminal GST; dsDNA, one strand shown
T4 sequence: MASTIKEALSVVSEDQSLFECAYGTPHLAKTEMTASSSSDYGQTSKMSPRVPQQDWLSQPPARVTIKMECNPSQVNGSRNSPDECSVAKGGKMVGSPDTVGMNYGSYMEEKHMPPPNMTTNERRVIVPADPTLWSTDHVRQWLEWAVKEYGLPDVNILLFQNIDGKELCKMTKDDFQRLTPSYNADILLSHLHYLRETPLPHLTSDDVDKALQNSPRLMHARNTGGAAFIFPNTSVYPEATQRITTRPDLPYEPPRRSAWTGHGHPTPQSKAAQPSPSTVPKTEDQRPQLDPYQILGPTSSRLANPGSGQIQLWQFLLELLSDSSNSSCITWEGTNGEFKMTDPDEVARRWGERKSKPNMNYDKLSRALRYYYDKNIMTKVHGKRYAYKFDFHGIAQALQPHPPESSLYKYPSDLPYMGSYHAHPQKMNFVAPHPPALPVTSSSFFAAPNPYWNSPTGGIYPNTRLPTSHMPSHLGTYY
In short: as §1

ELF1 = ELF1 (Homo sapiens, UniProt P32519 1-619); details: protein: recombinant; tags: N-terminal GST; dsDNA, one strand shown
In short: as §1

EHF = target: T5, EHF (Homo sapiens, UniProt Q9NZC4 1-300); details: protein: recombinant; tags: N-terminal GST; dsDNA, one strand shown
T5 sequence: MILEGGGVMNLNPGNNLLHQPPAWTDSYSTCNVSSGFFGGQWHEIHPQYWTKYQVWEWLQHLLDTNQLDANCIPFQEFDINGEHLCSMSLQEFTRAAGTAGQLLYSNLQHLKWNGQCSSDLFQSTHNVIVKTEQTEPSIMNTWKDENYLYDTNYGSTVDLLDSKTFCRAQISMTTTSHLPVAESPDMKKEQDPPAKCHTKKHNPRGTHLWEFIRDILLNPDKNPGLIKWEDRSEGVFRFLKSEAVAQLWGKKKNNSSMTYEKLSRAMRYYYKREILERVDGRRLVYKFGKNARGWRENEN
In short: as §1

SPI1 = SPI1 (Homo sapiens, UniProt P17947 1-270); details: protein: recombinant; tags: N-terminal GST; dsDNA, one strand shown
In short: as §1

SPIB = SPIB (Homo sapiens, UniProt Q01892 1-262); details: protein: recombinant; tags: N-terminal GST; dsDNA, one strand shown
In short: as §1

ELK3 = target: T6, ELK3 (Homo sapiens, UniProt P41970 1-407); details: protein: recombinant; tags: N-terminal GST; dsDNA, one strand shown
T6 sequence: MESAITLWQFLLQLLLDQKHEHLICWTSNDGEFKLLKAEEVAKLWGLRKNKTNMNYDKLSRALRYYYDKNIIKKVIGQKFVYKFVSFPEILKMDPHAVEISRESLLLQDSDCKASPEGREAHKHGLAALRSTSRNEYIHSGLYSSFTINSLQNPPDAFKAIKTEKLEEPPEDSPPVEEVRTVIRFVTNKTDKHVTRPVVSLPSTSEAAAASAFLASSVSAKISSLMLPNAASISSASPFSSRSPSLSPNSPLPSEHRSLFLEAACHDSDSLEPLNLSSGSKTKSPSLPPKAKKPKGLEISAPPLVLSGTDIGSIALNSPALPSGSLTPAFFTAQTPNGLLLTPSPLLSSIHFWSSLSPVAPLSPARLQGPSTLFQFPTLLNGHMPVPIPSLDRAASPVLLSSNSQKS
In short: as §1

FEV = target: T7, FEV (Homo sapiens, UniProt Q99581 1-238); details: protein: recombinant; tags: N-terminal GST; dsDNA, one strand shown
T7 sequence: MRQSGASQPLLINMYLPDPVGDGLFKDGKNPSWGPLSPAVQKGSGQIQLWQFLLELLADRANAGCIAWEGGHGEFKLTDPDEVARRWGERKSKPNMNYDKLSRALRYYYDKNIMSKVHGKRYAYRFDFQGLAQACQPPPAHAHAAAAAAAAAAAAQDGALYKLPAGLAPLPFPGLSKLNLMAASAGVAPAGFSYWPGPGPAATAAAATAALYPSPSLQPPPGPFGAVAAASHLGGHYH
In short: as §1

ETV5 = ETV5 (Homo sapiens, UniProt P41161 1-510); details: protein: recombinant; tags: N-terminal GST; dsDNA, one strand shown
In short: as §1

HSF1 = HSF1 (Homo sapiens, UniProt Q00613 1-529); details: protein: recombinant; tags: N-terminal GST; chain copies: 3; dsDNA, one strand shown
In short: as §1

SPIC = target: T8, SPIC (Homo sapiens, UniProt Q8N5J4 1-248); details: protein: recombinant; tags: N-terminal GST; dsDNA, one strand shown
T8 sequence: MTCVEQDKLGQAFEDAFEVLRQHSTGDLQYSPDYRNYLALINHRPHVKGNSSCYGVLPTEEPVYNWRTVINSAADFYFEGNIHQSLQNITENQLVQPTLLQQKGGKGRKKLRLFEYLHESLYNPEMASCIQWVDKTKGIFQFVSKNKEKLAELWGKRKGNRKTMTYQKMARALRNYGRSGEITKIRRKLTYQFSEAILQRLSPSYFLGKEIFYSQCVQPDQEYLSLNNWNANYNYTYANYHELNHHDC
In short: as §1

ELF4 = ELF4 (Homo sapiens, UniProt Q99607 1-663); details: protein: recombinant; tags: N-terminal GST; dsDNA, one strand shown
In short: as §1

ELK4 = target: T9, ELK4 (Homo sapiens, UniProt P28324-2 1-405); details: protein: recombinant; tags: N-terminal GST; dsDNA, one strand shown
T9 sequence: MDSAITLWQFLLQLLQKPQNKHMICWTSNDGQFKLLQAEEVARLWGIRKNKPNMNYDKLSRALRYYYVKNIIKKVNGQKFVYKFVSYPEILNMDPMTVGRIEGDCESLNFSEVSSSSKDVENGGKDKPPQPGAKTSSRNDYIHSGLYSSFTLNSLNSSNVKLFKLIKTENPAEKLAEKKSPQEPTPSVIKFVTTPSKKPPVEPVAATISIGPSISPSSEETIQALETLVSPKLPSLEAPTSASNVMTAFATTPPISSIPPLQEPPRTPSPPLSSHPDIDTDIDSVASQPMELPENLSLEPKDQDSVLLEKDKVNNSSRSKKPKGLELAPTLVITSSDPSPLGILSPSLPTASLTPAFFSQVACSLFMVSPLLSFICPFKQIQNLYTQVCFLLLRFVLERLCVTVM
In short: as §1

ETV2 = target: T10, ETV2 (Homo sapiens, UniProt O00321 1-342); details: protein: recombinant; tags: N-terminal GST; dsDNA, one strand shown
T10 sequence: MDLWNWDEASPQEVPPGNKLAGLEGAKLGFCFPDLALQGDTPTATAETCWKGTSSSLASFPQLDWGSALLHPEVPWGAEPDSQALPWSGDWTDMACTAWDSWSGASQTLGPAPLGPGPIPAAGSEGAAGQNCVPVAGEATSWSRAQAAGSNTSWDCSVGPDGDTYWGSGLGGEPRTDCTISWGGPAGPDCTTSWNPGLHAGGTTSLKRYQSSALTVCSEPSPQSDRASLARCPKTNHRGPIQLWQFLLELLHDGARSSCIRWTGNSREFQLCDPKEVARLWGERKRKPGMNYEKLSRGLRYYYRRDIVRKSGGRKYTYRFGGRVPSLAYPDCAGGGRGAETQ
In short: as §1

ELF3 = target: T11, ELF3 (Homo sapiens, UniProt P78545 1-371); details: protein: recombinant; tags: N-terminal GST; dsDNA, one strand shown
T11 sequence: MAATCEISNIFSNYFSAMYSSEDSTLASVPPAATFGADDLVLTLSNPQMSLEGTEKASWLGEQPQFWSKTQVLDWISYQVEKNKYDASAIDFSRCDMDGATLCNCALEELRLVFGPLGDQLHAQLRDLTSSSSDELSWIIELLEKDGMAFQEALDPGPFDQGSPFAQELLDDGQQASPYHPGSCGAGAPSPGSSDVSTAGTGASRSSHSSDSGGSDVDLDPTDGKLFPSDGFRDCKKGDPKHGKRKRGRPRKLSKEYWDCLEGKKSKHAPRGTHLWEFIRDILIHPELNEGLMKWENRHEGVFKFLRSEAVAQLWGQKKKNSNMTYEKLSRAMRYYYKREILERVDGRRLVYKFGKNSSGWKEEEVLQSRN
In short: as §1

CRX = CRX (Homo sapiens, UniProt O43186 1-299); details: protein: recombinant; tags: N-terminal GST; dsDNA, one strand shown
In short: as §1

ETV1 = ETV1 (Homo sapiens, UniProt P50549 1-477); details: protein: recombinant; tags: N-terminal GST; dsDNA, one strand shown
In short: as §1

ELF1, sequence (P32519 whole entry): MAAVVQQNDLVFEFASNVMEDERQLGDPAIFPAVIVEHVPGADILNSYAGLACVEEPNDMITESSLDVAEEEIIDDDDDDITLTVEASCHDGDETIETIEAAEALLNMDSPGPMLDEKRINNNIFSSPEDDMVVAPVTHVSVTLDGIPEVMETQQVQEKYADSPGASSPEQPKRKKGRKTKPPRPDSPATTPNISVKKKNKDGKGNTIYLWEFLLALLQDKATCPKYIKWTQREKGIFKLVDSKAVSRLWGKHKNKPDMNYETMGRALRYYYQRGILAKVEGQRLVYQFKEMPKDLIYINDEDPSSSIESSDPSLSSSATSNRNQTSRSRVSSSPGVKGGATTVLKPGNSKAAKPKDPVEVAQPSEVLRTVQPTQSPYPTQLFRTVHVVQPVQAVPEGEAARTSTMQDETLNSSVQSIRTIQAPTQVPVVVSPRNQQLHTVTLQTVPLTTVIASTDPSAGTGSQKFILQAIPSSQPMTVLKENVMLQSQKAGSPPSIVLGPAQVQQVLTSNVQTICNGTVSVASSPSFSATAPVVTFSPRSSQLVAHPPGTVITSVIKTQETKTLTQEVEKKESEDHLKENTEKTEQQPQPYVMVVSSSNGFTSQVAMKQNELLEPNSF
CRX, sequence (O43186 whole entry): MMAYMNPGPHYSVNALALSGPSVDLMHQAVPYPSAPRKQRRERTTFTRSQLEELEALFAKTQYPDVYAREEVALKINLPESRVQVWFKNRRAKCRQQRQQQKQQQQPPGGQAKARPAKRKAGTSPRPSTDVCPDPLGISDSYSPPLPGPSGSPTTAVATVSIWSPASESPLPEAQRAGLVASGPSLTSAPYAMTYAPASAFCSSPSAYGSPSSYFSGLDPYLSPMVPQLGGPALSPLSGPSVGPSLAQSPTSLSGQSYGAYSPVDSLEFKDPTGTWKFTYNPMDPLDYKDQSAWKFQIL
ETV1, sequence (P50549 whole entry): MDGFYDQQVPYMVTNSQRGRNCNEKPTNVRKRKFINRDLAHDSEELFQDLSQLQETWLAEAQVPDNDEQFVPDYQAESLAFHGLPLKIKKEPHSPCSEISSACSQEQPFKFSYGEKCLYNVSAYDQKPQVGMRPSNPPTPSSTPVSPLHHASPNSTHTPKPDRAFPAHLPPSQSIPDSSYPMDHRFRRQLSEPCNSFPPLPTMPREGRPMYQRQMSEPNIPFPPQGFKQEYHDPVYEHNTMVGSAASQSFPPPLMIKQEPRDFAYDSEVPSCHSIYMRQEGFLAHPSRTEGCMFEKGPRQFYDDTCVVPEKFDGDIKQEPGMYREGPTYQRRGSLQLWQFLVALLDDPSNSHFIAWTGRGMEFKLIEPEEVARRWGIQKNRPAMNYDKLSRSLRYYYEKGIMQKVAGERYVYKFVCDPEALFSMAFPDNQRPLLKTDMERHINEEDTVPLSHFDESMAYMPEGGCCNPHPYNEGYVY
SPIB, sequence (Q01892 whole entry): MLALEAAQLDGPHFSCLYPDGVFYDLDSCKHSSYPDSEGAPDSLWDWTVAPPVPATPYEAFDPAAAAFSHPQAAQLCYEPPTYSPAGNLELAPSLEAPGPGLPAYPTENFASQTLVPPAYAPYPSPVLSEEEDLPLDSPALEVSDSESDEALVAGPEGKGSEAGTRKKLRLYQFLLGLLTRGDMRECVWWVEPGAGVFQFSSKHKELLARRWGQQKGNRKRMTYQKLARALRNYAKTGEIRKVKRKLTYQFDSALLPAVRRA
ETV5, sequence (P41161 whole entry): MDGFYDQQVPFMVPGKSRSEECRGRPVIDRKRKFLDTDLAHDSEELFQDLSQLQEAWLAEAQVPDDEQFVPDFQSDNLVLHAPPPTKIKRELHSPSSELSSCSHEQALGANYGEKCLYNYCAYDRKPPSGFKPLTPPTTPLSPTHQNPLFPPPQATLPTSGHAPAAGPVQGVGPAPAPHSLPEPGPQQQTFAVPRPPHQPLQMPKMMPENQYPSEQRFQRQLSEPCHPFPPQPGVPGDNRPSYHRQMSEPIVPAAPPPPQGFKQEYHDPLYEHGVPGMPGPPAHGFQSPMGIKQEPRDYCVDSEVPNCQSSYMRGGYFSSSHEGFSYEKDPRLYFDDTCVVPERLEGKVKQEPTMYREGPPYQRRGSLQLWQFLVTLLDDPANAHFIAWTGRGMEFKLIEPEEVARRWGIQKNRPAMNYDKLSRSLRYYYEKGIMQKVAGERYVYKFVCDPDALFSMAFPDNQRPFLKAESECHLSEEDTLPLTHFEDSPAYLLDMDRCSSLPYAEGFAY
ELF4, sequence (Q99607 whole entry): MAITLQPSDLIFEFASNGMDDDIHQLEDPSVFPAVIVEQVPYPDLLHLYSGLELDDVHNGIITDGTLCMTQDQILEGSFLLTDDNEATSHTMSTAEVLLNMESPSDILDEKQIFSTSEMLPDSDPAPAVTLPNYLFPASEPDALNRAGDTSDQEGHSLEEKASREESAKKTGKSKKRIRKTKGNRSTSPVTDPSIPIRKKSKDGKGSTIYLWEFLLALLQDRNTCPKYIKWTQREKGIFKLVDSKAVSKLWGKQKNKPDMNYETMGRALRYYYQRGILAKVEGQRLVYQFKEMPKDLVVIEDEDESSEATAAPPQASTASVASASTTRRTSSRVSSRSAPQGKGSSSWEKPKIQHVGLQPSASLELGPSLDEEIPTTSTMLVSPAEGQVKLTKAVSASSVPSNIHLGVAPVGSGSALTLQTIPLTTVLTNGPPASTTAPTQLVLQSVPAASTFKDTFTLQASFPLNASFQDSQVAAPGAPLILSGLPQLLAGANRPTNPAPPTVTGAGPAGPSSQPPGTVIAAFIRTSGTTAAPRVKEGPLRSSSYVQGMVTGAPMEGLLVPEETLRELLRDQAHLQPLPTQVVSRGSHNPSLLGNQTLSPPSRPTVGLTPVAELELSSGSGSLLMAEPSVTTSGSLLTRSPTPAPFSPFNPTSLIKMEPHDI
HSF1, sequence (Q00613 whole entry): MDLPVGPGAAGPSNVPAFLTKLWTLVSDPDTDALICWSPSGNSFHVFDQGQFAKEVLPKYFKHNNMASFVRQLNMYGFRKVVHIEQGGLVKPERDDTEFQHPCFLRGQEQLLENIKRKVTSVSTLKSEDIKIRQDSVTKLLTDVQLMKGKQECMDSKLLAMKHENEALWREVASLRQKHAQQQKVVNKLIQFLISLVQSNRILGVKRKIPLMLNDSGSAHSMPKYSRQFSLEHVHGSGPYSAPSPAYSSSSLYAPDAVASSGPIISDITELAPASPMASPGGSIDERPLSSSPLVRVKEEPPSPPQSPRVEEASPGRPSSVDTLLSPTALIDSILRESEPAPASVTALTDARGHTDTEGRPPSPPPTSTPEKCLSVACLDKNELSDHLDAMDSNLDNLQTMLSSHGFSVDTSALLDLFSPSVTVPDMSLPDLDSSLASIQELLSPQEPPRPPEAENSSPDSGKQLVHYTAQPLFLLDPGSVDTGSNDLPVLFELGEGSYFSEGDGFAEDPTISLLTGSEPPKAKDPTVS

TTGACC was tested, and the binding signal (FLI1) was 1.4 fold enrichment (6-mer frequency, TF over GST control), the binding signal (ELK1) was 1.44 fold enrichment (6-mer frequency, TF over GST control) and the binding signal (GABPA) was 1.56 fold enrichment (6-mer frequency, TF over GST control). The binding signal (ERG) was 1.49 fold enrichment (6-mer frequency, TF over GST control), the binding signal (ELF1) was 1.43 fold enrichment (6-mer frequency, TF over GST control) and the binding signal (EHF) was 1.46 fold enrichment (6-mer frequency, TF over GST control). For the same sequence, the binding signal (SPI1) was 1.34 fold enrichment (6-mer frequency, TF over GST control), the binding signal (SPIB) was 1.46 fold enrichment (6-mer frequency, TF over GST control) and the binding signal (ELK3) was 1.54 fold enrichment (6-mer frequency, TF over GST control). The binding signal (FEV) was 1.33 fold enrichment (6-mer frequency, TF over GST control), the binding signal (ETV5) was 1.41 fold enrichment (6-mer frequency, TF over GST control) and the binding signal (HSF1) was 1.16 fold enrichment (6-mer frequency, TF over GST control). The binding signal (SPIC) was 1.45 fold enrichment (6-mer frequency, TF over GST control), the binding signal (ELF4) was 1.44 fold enrichment (6-mer frequency, TF over GST control) and the binding signal (ELK4) was 1.4 fold enrichment (6-mer frequency, TF over GST control). The binding signal (ETV2) was 1.38 fold enrichment (6-mer frequency, TF over GST control), the binding signal (ELF3) was 1.27 fold enrichment (6-mer frequency, TF over GST control) and the binding signal (CRX) was 1.19 fold enrichment (6-mer frequency, TF over GST control). The binding signal (ETV1) was 1.41 fold enrichment (6-mer frequency, TF over GST control).
